Several values for one entry are separate records, joined by “and”; a condition that tells them apart may be missing. Identical values can stand only once. This is part of a sample that, as a whole, favours compounds with a hit. Of some 79,000 tested, about 15% had one in any assay. More than one record can exist for a structure, and the calls need not agree. Activity calls are given as the source filed them. Cut-off read from the data, not from the text of the source: active = growth inhibition above about 70%; inactive = the rest.
Key:
[1] = NCI Yeast Anticancer Drug Screen. Data for the rad52 strain (AID 147);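 note: 0% = growth of vehicle-treated control cultures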; conditions: S. cerevisiae rad52 mutant growth inhibition, stronger effect = higher value
Procedure, shortened: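 The repair-mutant yeast strain was incubated with compounds, then growth was read and inhibition derived relative to vehicle.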

[2] = NCI Yeast Anticancer Drug Screen. Data for the wt1 strain (AID 149);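 note: 0% = growth of vehicle-treated wt1 cultures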; conditions: S. cerevisiae wt1 strain (SPY 50644) growth inhibition, stronger effect = higher value
Procedure, shortened: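 Readout: yeast growth inhibition, normalised to vehicle controls, in the wt1 strain exposed to test compounds.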

[3] = NCI Yeast Anticancer Drug Screen. Data for the rad50EPP+ strain (AID 151);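 note: 0% = growth of vehicle-treated control cultures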; conditions: S. cerevisiae rad50 mutant strain, stronger effect = higher value
Procedure, shortened: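 Vehicle-normalised growth inhibition; rad50EPP+ yeast strain, altered in DNA damage repair, compound-treated.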

[4] = NCI Yeast Anticancer Drug Screen. Data for the mgt1 strain (AID 153); conditions: S. cerevisiae mgt1 mutant growth inhibition, stronger effect = higher value
Procedure, shortened: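 Vehicle-normalized growth inhibition is determined in mgt1 yeast, a strain selected for a defined alteration in DNA repair or cell cycle control.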

[5] = NCI Yeast Anticancer Drug Screen. Data for the rad50 strain (AID 155);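 note: 0% = growth of vehicle-only cultures of the same strain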; conditions: S. cerevisiae rad50 strain growth inhibition, stronger effect = higher value
Procedure, shortened: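 Compounds were tested on a yeast strain with an engineered DNA damage repair alteration; the reported value is growth inhibition normalised to vehicle treatment.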

[6] = NCI Yeast Anticancer Drug Screen. Data for the mec2-1 strain (AID 157); conditions: S. cerevisiae mec2-1 strain, stronger effect = higher value
Procedure, shortened: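 Mutant yeast (mec2-1) grown with compound; growth inhibition relative to vehicle control reported.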

[7] = NCI Yeast Anticancer Drug Screen. Data for the rad14 strain (AID 159);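 note: 0% = growth of vehicle-treated control cultures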; conditions: S. cerevisiae rad14 strain growth inhibition, stronger effect = higher value
Procedure, shortened: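 Compound-treated yeast with a defined DNA-repair lesion; growth inhibition normalised to vehicle-treated cultures.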

[8] = NCI Yeast Anticancer Drug Screen. Data for the sgs1 mgt1 strain (AID 161);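 note: 0% = growth of cultures given vehicle only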; conditions: S. cerevisiae sgs1 mgt1 strain, stronger effect = higher value
Procedure, shortened: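 Compounds are added to genetically altered yeast, and growth is compared with cultures given vehicle alone to give percent inhibition.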

[9] = NCI Yeast Anticancer Drug Screen. Data for the CLN2oe strain (AID 163);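 note: 0% = growth of vehicle-only control cultures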; conditions: S. cerevisiae CLN2oe strain, stronger effect = higher value
Procedure, shortened: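 Compounds are applied to yeast harbouring a defined cell-cycle control change; reduced growth compared with vehicle-treated controls gives the value.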

[10] = NCI Yeast Anticancer Drug Screen. Data for the cln2 rad14 strain (AID 165);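 note: 0% = growth equal to vehicle treated cultures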; conditions: S. cerevisiae cln2 rad14 strain, stronger effect = higher value
Procedure, shortened: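 Readout is yeast growth inhibition versus vehicle-treated controls, using a strain with cln2 and rad14 alterations exposed to compound.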

[11] = NCI Yeast Anticancer Drug Screen. Data for the bub3 strain (AID 167); conditions: S. cerevisiae bub3 mutant strain, stronger effect = higher value
Procedure, shortened: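 Growth of a checkpoint-deficient yeast mutant is measured after compound exposure. Values represent inhibition relative to vehicle.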

[12] = NCI Yeast Anticancer Drug Screen. Data for the wt2 strain (AID 169);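 note: 0% = growth of vehicle-treated yeast cultures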; conditions: S. cerevisiae wt2 strain growth inhibition, stronger effect = higher value
Procedure, shortened: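 Against vehicle-treated controls, the growth of yeast exposed to each compound was compared, and the inhibition was recorded.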

[13] = NCI Yeast Anticancer Drug Screen. Data for the mlh1 strain (AID 171);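 note: 0% = growth of vehicle-treated control cultures of the same strain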; conditions: S. cerevisiae mlh1 strain growth inhibition, stronger effect = higher value
Procedure, shortened: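 Measured: yeast growth. Reference: vehicle-treated controls. Organism: strain with a defined alteration affecting DNA damage repair or cell cycle control, treated with compound.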

[14] = NCI Yeast Anticancer Drug Screen. Data for the sgs1 strain (AID 173);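 note: 0% = growth of vehicle-only control cultures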; conditions: S. cerevisiae sgs1 mutant, stronger effect = higher value
Procedure, shortened: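 Each compound was added to cultures of the altered yeast strain. Growth was recorded, and inhibition was derived by comparison with vehicle controls.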

[15] = NCI Yeast Anticancer Drug Screen. Data for the mlh1 rad18 strain (AID 175); conditions: S. cerevisiae mlh1 rad18 strain growth inhibition, stronger effect = higher value
Procedure, shortened: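 Genetically defined yeast (DNA repair-deficient) exposed to compounds; growth inhibition determined relative to vehicle.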

[16] = NCI Yeast Anticancer Drug Screen. Data for the rad18 strain (AID 177); conditions: S. cerevisiae rad18 mutant growth inhibition, stronger effect = higher value
Procedure, shortened: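 Vehicle-treated cultures served as the baseline for scoring compound-induced growth inhibition in DNA-repair-mutant yeast.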

[17] = at 5.0 µM (retest, dose inferred, filed as 0.5)
[18] = at 50.0 µM (retest, dose inferred, filed as 5.0)

Measured: growth inhibition

CCOC(=O)/C(=C\c1ccc(C#N)cc1)C(C)=O
active: [1]; at 33.0 µM 86% | [1]; at 100.0 µM 99% | [2]; at 33.0 µM 84% | [2]; at 100.0 µM 98% | [3]; at 33.0 µM 84% | [3]; at 100.0 µM 98% | [4]; at 33.0 µM 95% | [4]; at 100.0 µM 99% | [5]; at 33.0 µM 91% | [5]; [18] 94% | [5]; at 50.0 µM 88.8% | [5]; at 100.0 µM 99% | [6]; at 33.0 µM 92% | [6]; [18] 98% | [6]; at 50.0 µM 81.3% | [6]; at 100.0 µM 98% | [7]; at 33.0 µM 95% | [7]; at 100.0 µM 99% | [8]; [18] 94% | [8]; at 50.0 µM 92% | [9]; at 33.0 µM 87% | [9]; at 100.0 µM 99% | [10]; [18] 94% | [11]; at 33.0 µM 98% | [11]; [18] 99% | [11]; at 50.0 µM 81.2% | [11]; at 100.0 µM 99% | [12]; at 33.0 µM 93% | [12]; at 100.0 µM 99% | [13]; at 33.0 µM 98% | [13]; at 100.0 µM 98% | [14]; at 33.0 µM 93% | [14]; at 100.0 µM 98% | [15]; [18] 97% | [15]; at 50.0 µM 90% | [16]; at 33.0 µM 88% | [16]; at 100.0 µM 98%
inactive: [1]; at 1.2 µM -40% | [1]; at 3.7 µM -32% | [1]; at 11.0 µM -4% | [2]; at 1.2 µM -15% | [2]; at 3.7 µM 6% | [2]; at 11.0 µM 9% | [3]; at 1.2 µM -8% | [3]; at 3.7 µM 24% | [3]; at 11.0 µM 40% | [4]; at 1.2 µM -23% | [4]; at 3.7 µM -4% | [4]; at 11.0 µM 38% | [5]; at 1.2 µM -9% | [5]; at 3.7 µM 7% | [5]; [17] 36% | [5]; at 11.0 µM 31% | [6]; at 1.2 µM -36% | [6]; at 3.7 µM -27% | [6]; [17] -11% | [6]; at 11.0 µM 13% | [7]; at 1.2 µM -4% | [7]; at 3.7 µM 1% | [7]; at 11.0 µM 15% | [8]; [17] 25% | [9]; at 1.2 µM -20% | [9]; at 3.7 µM -27% | [9]; at 11.0 µM 3% | [10]; [17] 13% | [10]; at 50.0 µM 38.2% | [11]; at 1.2 µM 1% | [11]; at 3.7 µM 3% | [11]; [17] 29% | [11]; at 11.0 µM 58% | [12]; at 1.2 µM -37% | [12]; at 3.7 µM -18% | [12]; at 11.0 µM 18% | [13]; at 1.2 µM 0% | [13]; at 3.7 µM 26% | [13]; at 11.0 µM 69% | [14]; at 1.2 µM -18% | [14]; at 3.7 µM -6% | [14]; at 11.0 µM 25% | [15]; [17] -9% | [16]; at 1.2 µM -30% | [16]; at 3.7 µM 7% | [16]; at 11.0 µM 23%

CS(=O)(=O)OCCN(CCOS(C)(=O)=O)c1ccc(C=Nc2ccc(-c3csc(COc4ccccc4)n3)cc2)cc1
81% (active) and 65% (inactive): [15]; [17]
inactive: [1]; at 1.2 µM 15% | [1]; at 3.7 µM 29% | [2]; at 1.2 µM -30% | [2]; at 3.7 µM -33% | [2]; at 11.0 µM -8% | [3]; at 1.2 µM -2% | [3]; at 3.7 µM -11% | [3]; at 11.0 µM 49% | [4]; at 1.2 µM -22% | [4]; at 3.7 µM -16% | [4]; at 11.0 µM 23% | [5]; at 1.2 µM -29% | [5]; at 3.7 µM -5% | [5]; [17] 44% and 40% | [5]; at 11.0 µM 63% | [6]; at 1.2 µM -46% | [6]; at 3.7 µM -18% | [6]; [17] 33% and 34% | [6]; at 11.0 µM 41% | [7]; at 1.2 µM -25% | [7]; at 3.7 µM 14% | [7]; at 11.0 µM 59% | [8]; [17] -12% and 26% | [9]; at 1.2 µM 1% | [9]; at 3.7 µM 4% | [9]; at 11.0 µM 45% | [10]; [17] -2% and 25% | [11]; at 1.2 µM -36% | [11]; at 3.7 µM -16% | [11]; [17] -4% and 19% | [11]; at 11.0 µM 47% | [12]; at 1.2 µM -4% | [12]; at 3.7 µM 11% | [12]; at 11.0 µM 54% | [13]; at 1.2 µM -24% | [13]; at 3.7 µM -17% | [13]; at 11.0 µM 42% | [14]; at 1.2 µM 11% | [14]; at 3.7 µM 14% | [14]; at 11.0 µM 64% | [16]; at 1.2 µM 15% | [16]; at 3.7 µM 61%
-80% (inactive) and 96% (active): [10]; [18]
-64% (inactive) and 98% (active): [8]; [18]
-73% (inactive) and 96% (active): [11]; [18]
active: [1]; at 11.0 µM 76% | [1]; at 33.0 µM 96% | [1]; at 100.0 µM 93% | [2]; at 33.0 µM 90% | [2]; at 100.0 µM 91% | [3]; at 33.0 µM 94% | [3]; at 100.0 µM 93% | [4]; at 33.0 µM 90% | [4]; at 100.0 µM 91% | [5]; at 33.0 µM 93% | [5]; [18] 95% and 96% | [5]; at 50.0 µM 97% | [5]; at 100.0 µM 91% | [6]; at 33.0 µM 93% | [6]; [18] 96% | [6]; at 50.0 µM 98.2% | [6]; at 100.0 µM 91% | [7]; at 33.0 µM 95% | [7]; at 100.0 µM 94% | [8]; at 50.0 µM 84.8% and 97.7% | [9]; at 33.0 µM 93% | [9]; at 100.0 µM 90% | [10]; at 50.0 µM 85.3% and 95.8% | [11]; at 33.0 µM 91% | [11]; at 50.0 µM 84.5% and 96.2% | [11]; at 100.0 µM 88% | [12]; at 33.0 µM 92% | [12]; at 100.0 µM 91% | [13]; at 33.0 µM 94% | [13]; at 100.0 µM 92% | [14]; at 33.0 µM 93% | [14]; at 100.0 µM 92% | [15]; [18] 95% and 97% | [15]; at 50.0 µM 97.2% | [16]; at 11.0 µM 84% | [16]; at 33.0 µM 95% | [16]; at 100.0 µM 91%

CCN(CC)CCNc1ccc([N+](=O)[O-])c2nc3ccccc3c(N)c12
inactive: [1]; at 1.2 µM 1% | [1]; at 3.7 µM -6% | [1]; at 11.0 µM 10% | [1]; at 33.0 µM 31% | [2]; at 1.2 µM -10% | [2]; at 3.7 µM -7% | [2]; at 11.0 µM -13% | [2]; at 33.0 µM -9% | [2]; at 100.0 µM -6% | [3]; at 1.2 µM -14% | [3]; at 3.7 µM -4% | [3]; at 11.0 µM 1% | [3]; at 33.0 µM 34% | [4]; at 1.2 µM -14% | [4]; at 3.7 µM -18% | [4]; at 11.0 µM -20% | [4]; at 33.0 µM -21% | [4]; at 100.0 µM -15% | [5]; at 1.2 µM 10% | [5]; at 3.7 µM 14% | [5]; [17] 2% | [5]; at 11.0 µM 15% | [5]; at 33.0 µM 46% | [6]; at 1.2 µM -13% | [6]; at 3.7 µM -23%
active: [1]; at 100.0 µM 81% | [3]; at 100.0 µM 77% | [5]; [18] 71% | [5]; at 50.0 µM 74.3% | [5]; at 100.0 µM 84%
